Assay [1] can be described thus: Confirmatory qHTS for VERO E6 Cytotoxicity Assay: Counterscreen for SARS-CoV-2 CPE Assay (AID 1508605). Also: nearly all actives have a fitted effect of over 60% in size. As to activity change, negative = cytotoxic: % is scaled to controls: 0 for no effect and ±100 for the full control effect. The conditions noted are these: cell viability luminescence; series mostly up to 20 µM. For orientation: Quantitative high-throughput screening tests each substance at several concentrations.
Assay [2] in a line: Cytotoxicity counterscreen for inhibitors of SARS-CoV-2 cell entry (AID 1645845). Also: nearly all actives have a fitted effect of over 50% in size. As to conditions: cell viability (SARS-CoV-2 entry assay cells); series mostly up to 57.1 µM. Summed up: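 HEK293-ACE2 cells (Expi293F stably expressing human ACE2) seeded overnight, then compound for 1 h plus 48 h at 37C. Viability as ATP content by luminescence; normalized to wells with cells and media-only wells.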

Assay [3] is described as follows: Confirmatory qHTS for activators (rescue) of SARS-CoV-2 Cytopathic Effect (CPE) (AID 1508606). Also: nearly all actives have a fitted effect of over 70% in size. The conditions noted are these: Vero E6 SARS-CoV-2 CPE rescue, viability luminescence; series mostly up to 20 µM.
Assay [4] in a line: Primary qHTS to identify inhibitors of SARS-CoV-2 cell entry (AID 1645846). Also: nearly all actives have a fitted effect of over 45% in size. The conditions noted are these: SARS-CoV-2 pseudovirus cell entry assay, luminescence; activity change, negative = inhibition: at 57.1 µM (top of the series) unless noted. A digest of the protocol:
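Inhibition of spike-mediated entry was scored in human ACE2-transfected Expi293F cells. Particles were MLV-pseudotyped with Wuhan-Hu-1 S carrying a 19-aa C-terminal deletion; signal was luciferase after two days, scaled between spike PP and fusion-protein-free PP.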

The nature of assay [5]: Confirmatory qHTS to identify inhibitors of SARS-CoV-2 cell entry (AID 1645844). Also: nearly all actives have a fitted effect of over 45% in size. As to conditions: SARS-CoV-2 pseudotyped particle cell entry, luciferase; series mostly up to 57.2 µM. A digest of the protocol: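 HEK293-ACE2 cells were pretreated 1 h with compound, then infected with MLV-based pseudoparticles bearing C-terminally truncated Wuhan-Hu-1 spike for 48 h at 37C; luciferase luminescence normalized to spike PP and bald PP wells.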

The nature of assay [6]: VSVG counterscreen qHTS to identify inhibitors of SARS-CoV-2 cell entry (AID 1645847). Also: nearly all actives have a fitted effect of over 65% in size. The conditions noted are these: VSV-G pseudotyped particle entry, luciferase; series mostly up to 57.2 µM. Summed up:
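Luminescence from a luciferase reporter, normalised to bald particle and VSV-G pseudotyped particle wells, is the read-out. Cells are HEK293 expressing human ACE2, exposed to compound 1 h before a 48 h particle infection at 37 °C.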

Inconclusive results are not listed. Activity calls are given as the source filed them. Calls follow the shape of the full dose curve. Peptide text beside a SMILES is read from it. * marks the point of attachment. Cbz = O=C(OCc1ccccc1)*; CH2Cl = ClC*
Potency is read from the fitted curve at half-maximal effect.

Take `c1ccc(-c2ccc(CNc3nc(-c4ccccn4)nnc3-c3ccccc3)cc2)cc1`: the Potency in assay [1] was 0.501 µM (active); in assay [2], 14.1 µM (active).

With `Cc1nnc(-c2ccc(-c3ccc(C(=O)Nc4ccc(O)c(N5CCN(C)CC5)c4)cc3)c(C)c2)o1`, the Potency entry in assay [1] is “inactive”. In addition, the Potency in assay [3] was 8.91 µM (active).

As to `CONC(=O)Nc1ccc(-c2sc3c(c2CN(C)Cc2ccccc2)c(=O)n(-c2ccccc2)c(=O)n3Cc2c(F)cccc2F)cc1`, the Potency entry in assay [1], in assay [3] and in assay [2] was “inactive” in each case.

Take `O=C1Nc2nc(-c3c(O)cccc3OCC3CC3)cc([C@@H]3CCCNC3)c2CO1`: in assay [1], the Potency result is “inactive”. In addition, the Potency in assay [3] was 11.2 µM (active). Further, the activity change, negative = inhibition in assay [4] was -96.7%.

On to `O=C(NCc1ccccc1)[C@H](Cc1ccccc1)NC(=O)[C@H]1O[C@@H]1C(=O)NCCc1ccc(O)cc1`, for which the Potency entry in assay [1] and in assay [2] was “inactive” in each case. Moreover, the Potency is 0.141 µM (active) in assay [3] and 1.36 µM (active) in assay [5].

`CCC[C@@H](NC(=O)N1C(=O)C(CC)(CC)[C@@H]1Oc1ccc(C(=O)N2CCN(C)CC2)cc1)c1ccc2c(c1)OCO2`: in assay [1], the Potency entry is “inactive”. Further, in assay [3], the Potency is 11.2 µM (active).

`CCOc1ccc(-c2nc(-c3cccc4c3CCC4NCCO)no2)cc1OCC` (stereo not drawn): the Potency result in assay [1] was “inactive”. Also, the Potency in assay [3] is 11.2 µM (active).

Consider `Cc1cccc(/C=N/Nc2cc(N3CCOCC3)nc(OCCc3ccccn3)n2)c1`, for which, in assay [1], the activity change, negative = cytotoxic is -20.4% [at 1.7 µM] (inactive). Also, the Potency is 0.0142 µM (active) in assay [3], 0.0764 µM (active) in assay [5] and 7.64 µM (active) in assay [6]. Also, the activity change, negative = inhibition in assay [4] is -96.7%.

For `C/C1=C\CCC2=CC(OC2=O)C(C)(C)/C=C/C1=O` (stereo not drawn), the Potency result in assay [1] is “inactive”. Besides, the Potency in assay [3] was 10 µM (active).

In the case of `CCCN1CCN(c2ccc(C(=O)NC3(C(=O)NCC#N)CCCCC3)cc2)CC1`, the Potency entry in assay [1] and in assay [2] was “inactive” in each case. Moreover, the Potency in assay [3] is 1 µM (active).

Regarding `C[C@@H]1O[C@@H](O[C@@H]2[C@@H](O)[C@H](O[C@@H]3[C@@H](O)[C@@H](O)[C@H](O[C@H]4[C@H](OC(=O)[C@]56CCC(C)(C)C[C@H]5C5=CCC7[C@@]8(C)C[C@H](O)[C@H](O[C@@H]9O[C@@H](C)[C@H](O)[C@@H](O)[C@H]9O)[C@@](C)(CO)C8CC[C@@]7(C)[C@]5(C)C[C@H]6O)O[C@H](C)[C@H](O)[C@@H]4O)O[C@H]3C)OC[C@H]2O)[C@H](O)[C@H](O)[C@H]1O` (stereo partly drawn), the Potency in assay [1] was 1.91 µM (active); in assay [3] it was 0.602 µM (active).

Regarding `Cc1cc(C)c(CNC(=O)c2cc(-c3ccc(N4CCN(C)CC4)nc3)cc3c2c(C)cn3C(C)C)c(=O)[nH]1`, the Potency entry in assay [1] and in assay [2] was “inactive” throughout. Besides, the Potency in assay [3] is 10 µM (active); in assay [5] it was 27.1 µM (active). Moreover, the activity change, negative = inhibition in assay [4] was -89.9%.

With `C=CC(C)(C)c1[nH]c2ccccc2c1C1=C(O)C(=O)C(c2c[nH]c3c(CC=C(C)C)cccc23)=C(O)C1=O`, the Potency in assay [1] is 3.98 µM (active). For the same compound, the Potency entry in assay [3] is “inactive”.

With `COc1ccc(NC(=O)c2ccc(-c3ccc(-c4nnc(C)o4)cc3C)cc2)cc1N1CCN(C)CC1`, the Potency result in assay [1] is “inactive”. The Potency in assay [3] was 6.31 µM (active).

Consider `CNC(=O)c1ccc2c(C(=Nc3cccc(CN(C)C)c3)c3ccccc3)c(O)[nH]c2c1`, for which the Potency result in assay [1] and in assay [2] was “inactive” each time.

As to `CN(C)c1nc(NC2CCC(NCCc3ccc(Br)cc3OC(F)(F)F)CC2)nc2ccccc12` (stereo not drawn), in assay [1], the Potency was 3.98 µM (active). For the same compound, in assay [3], the Potency result was “inactive”.

Turning to `CCCC[C@@H](C=O)NC(=O)[C@H](CC(C)C)NC(=O)OCc1ccccc1`, the Potency entry in assay [1] and in assay [2] was “inactive” in each case. Further, the Potency was 0.355 µM (active) in assay [3] and 1.08 µM (active) in assay [5]. Further, the activity change, negative = inhibition in assay [4] was -89.9%.

`CC#C[C@@H](CC(=O)O)c1ccc(OCc2cccc(-c3ccc(C(F)(F)F)cc3)c2)cc1`: the Potency entry in assay [1] and in assay [2] was “inactive” in each case. Also, the Potency in assay [3] is 11.2 µM (active).

In the case of `C=CC(=O)N[C@H]1CCOC[C@H]1Nc1ncc2cc(-c3c(Cl)c(OC)cc(OC)c3Cl)ccc2n1`, the Potency result in assay [1] and in assay [2] was “inactive” each time.

Turning to `Cn1cc(-c2ccc(-c3cncc(Cl)c3N3CCC4(CCNC4=O)CC3)cc2)cn1`, the Potency entry in assay [1] and in assay [2] was “inactive” each time.

With `CNCc1ccc(-c2cc(-c3nc(-c4ccc(S(=O)(=O)C(C)C)cc4)cnc3N)on2)cc1`, the values for the Potency in assay [1] and in assay [3] were 11.2 µM (active) and 1.78 µM (active), respectively. Moreover, the activity change, negative = inhibition in assay [4] was -25.7%.

Turning to `Fc1ccc2c(CCNCc3cccc(OCC(F)(F)C(F)F)c3)c[nH]c2c1`, the Potency result in assay [1] is “inactive”. Further, the Potency in assay [3] was 10 µM (active).

Take `CC(C)C[C@H](NC(=O)CNC(=O)OCc1ccccc1)C(=O)N[C@@H](Cc1ccccc1)C(=O)CCl` (Cbz-Gly-Leu-Phe-CH2Cl): the Potency entry in assay [1] is “inactive”. The Potency in assay [3] is 1 µM (active).

Turning to `Cc1ccc(NCCN(C)CCNc2ccnc3cc(Cl)ccc23)c2c(=O)c3ccccc3sc12`, the Potency entry in assay [1] and in assay [3] was “inactive” each time.

For `CN1CCN(c2ccc(C(=O)Nc3n[nH]c4ccc(Cc5cc(F)cc(F)c5)cc34)c(NC3CCOCC3)c2)CC1`, the Potency in assay [1] was 3.55 µM (active); in assay [2], 31.6 µM (active); in assay [4] it was 28.2 µM (active). The Potency result in assay [3] was “inactive”.

Values taken from PubChem BioAssay (NCATS).
